The subject of experiment [1] is XIP peptide (Xip251-270) binding. The experiment is described as follows: small-molecule binders of XIP peptide, primary screen, biochemical, small-molecule microarray, fluorescence 635/667 nm, 0.1 µg/mL protein (AID 1182). As to conditions: fluorescent protein binding, 635 nm, higher = more signal, called active from +8 up or from −8 down.
In the next experiment the test system is XIP peptide (Xip251-270). Nature of the experiment: small-molecule binders of XIP peptide, primary screen, biochemical, small-molecule microarray, fluorescence 635/667 nm, 0.5 µg/mL protein (AID 1183). The settings on record: small-molecule microarray binding, fluorescence 635 nm; higher = more signal.
A short description of experiment [2]: Plasmodium falciparum growth inhibition, primary screen, strain 3D7, DAPI fluorescence, 100 nL (AID 1184).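 Further: parasites grown inside human red blood cells in medium with human serum.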 The settings on record: P. falciparum 3D7 growth, 3 d, higher = more signal.
Experiment [3] deals with Homeobox protein Hox-A13 (Mus musculus) (UniProt Q62424). Nature of the experiment: inhibitors of HoxA13-DNA binding, primary screen, biochemical, fluorescence polarization, labeled oligonucleotide (AID 1185). The settings on record: 15 min, higher = more signal, called active from +8 up or from −8 down. (Fluorescence polarisation rises when a labelled molecule tumbles more slowly, as on binding a larger partner.)

A short description of experiment [4]: inhibitors of hydroxyurea-induced Chk1 phosphorylation, primary screen, imaging, HeLa, phospho-Chk1 antibody, percent positive cells (AID 1186). The settings on record: hydroxyurea-induced phospho-Chk1 immunofluorescence imaging, higher = more signal.
The nature of experiment [5]: inhibitors of hydroxyurea-induced Chk1 phosphorylation, primary screen, imaging, HeLa, phospho-Chk1 nuclear intensity (AID 1187). The settings on record: hydroxyurea-induced phospho-Chk1 immunofluorescence imaging, higher = more signal.

The source made the active and inactive calls. Unless noted, how the calls were made is not given here.

Sequence of Homeobox protein Hox-A13 (Mus musculus) (Q62424 whole entry, looked up): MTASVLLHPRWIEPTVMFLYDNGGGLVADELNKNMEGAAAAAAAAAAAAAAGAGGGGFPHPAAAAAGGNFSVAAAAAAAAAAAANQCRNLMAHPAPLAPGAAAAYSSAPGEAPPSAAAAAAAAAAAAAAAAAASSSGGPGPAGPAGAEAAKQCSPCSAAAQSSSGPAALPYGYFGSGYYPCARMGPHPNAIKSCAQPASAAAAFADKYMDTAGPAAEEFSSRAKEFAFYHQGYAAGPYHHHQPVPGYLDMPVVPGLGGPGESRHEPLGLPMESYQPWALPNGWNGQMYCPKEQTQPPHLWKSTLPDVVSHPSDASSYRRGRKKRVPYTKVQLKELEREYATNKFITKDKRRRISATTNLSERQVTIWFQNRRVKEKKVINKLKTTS

Turning to `O=C1C2C=CC(C(O)c3ccc(-c4ccccc4)s3)N(Nc3ccccc3)C2C(=O)N1c1ccccc1` (stereo not drawn), the composite z-score in experiment [1] was 0.57 (inactive); in the experiment with XIP peptide (Xip251-270), 0.769. The z-score is -0.657 in experiment [2], -1.07 (inactive) in experiment [3], 0.484 (inactive) in experiment [4] and 0.251 (inactive) in experiment [5].
For the compound `C=C[C@H](C)[C@@H](OC(=O)Nc1ccc(SC)cc1)c1ccc(O)c2ccccc12`, the composite z-score is 0.68 (inactive) in experiment [1] and 0.248 in the experiment on XIP peptide (Xip251-270). In addition, the z-score in experiment [2] is -0.127; in experiment [3], -4.35 (inactive); in experiment [4] it was 1.16 (inactive); in experiment [5], 0.893 (inactive).
As to `C=CC[C@]1(C(=O)NCc2ccccc2)N=C(c2ccc(OCCCO)cc2)O[C@H]1c1ccccc1CN=[N+]=[N-]`, the composite z-score was -0.274 (inactive) in experiment [1] and 0.338 in the experiment with XIP peptide (Xip251-270). In addition, the z-score in experiment [2] is -2.53; in experiment [3], 0.343 (inactive); in experiment [4] it was -0.158 (inactive); in experiment [5], -0.402 (inactive).
For `COCCCNC(=O)[C@@H]1c2ccccc2C(=O)N(Cc2ccccc2OC)[C@H]1c1ccc(CO)cc1`, the composite z-score in experiment [1] is 0.694 (inactive); with XIP peptide (Xip251-270), -0.0218. Besides, the z-score in experiment [2] is -1.99; in experiment [3] it was -2.85 (inactive); in experiment [4], -0.481 (inactive); in experiment [5], -0.576 (inactive).
On to `O=C1[C@H]2C=C(I)[C@H](C[C@@H]2OCCCCO)[C@@]12CO2`, for which the composite z-score in experiment [1] was -0.294 (inactive); in the experiment with XIP peptide (Xip251-270), -0.425. Also, the z-score was 1.1 in experiment [2], -1.94 (inactive) in experiment [3], 0.239 (inactive) in experiment [4] and -0.203 (inactive) in experiment [5].
`COCCOC(=O)N1C(=O)[C@@]2(c3ccccc31)[C@H](c1ccc(OCCO)cc1)N1[C@H](c3ccccc3)[C@H](c3ccccc3)OC(=O)[C@H]1[C@@H]2C(=O)N1CCc2cc(OC)c(OC)cc2C1`: the composite z-score in experiment [1] is 0.933 (inactive); with XIP peptide (Xip251-270), 0.919. The z-score is -2.15 in experiment [2], 2.01 (inactive) in experiment [3], 0.147 (inactive) in experiment [4] and 0.0081 (inactive) in experiment [5].
Take `COCCOC(=O)N1C(=O)[C@@]2(c3cc(C#CCCO)ccc31)[C@H](c1ccc(O)cc1)N1[C@H](c3ccccc3)[C@H](c3ccccc3)OC(=O)[C@H]1[C@@H]2C(=O)N1CCN(c2ncccn2)CC1`: the composite z-score in experiment [1] was 0.729 (inactive); in the experiment on XIP peptide (Xip251-270) it was 0.831. The z-score was -1.13 in experiment [2], -2.37 (inactive) in experiment [3], -0.264 (inactive) in experiment [4] and -0.0303 (inactive) in experiment [5].
Consider `CCCCC(=C=CC[C@@H](O)c1cccc(OCCO)c1)C[C@@H](O)c1ccccn1`, for which the composite z-score was 1.26 (inactive) in experiment [1] and 0.75 in the experiment with XIP peptide (Xip251-270). The z-score is -0.12 in experiment [2], -5.42 (inactive) in experiment [3], -0.0346 (inactive) in experiment [4] and 0.159 (inactive) in experiment [5].
On to `O[C@@H](Cc1ccccc1)[C@@H](/C=C/C1CC1)NCc1cccc(Cl)c1`, for which the composite z-score in experiment [1] was -0.58 (inactive); in the experiment with XIP peptide (Xip251-270), -0.134. Moreover, the z-score was -1.44 in experiment [2], 0.306 (inactive) in experiment [3], -0.303 (inactive) in experiment [4] and -0.682 (inactive) in experiment [5].
For the compound `CC1CC/C=C\[C@H]2OC34C=CCN(c5ccc6ccccc6c5)C(=O)[C@H]3N(CCO)C(=O)[C@@H]4C2C(=O)O1` (stereo partly drawn), the composite z-score was 0.866 (inactive) in experiment [1] and 0.492 in the experiment on XIP peptide (Xip251-270). Moreover, the z-score is -0.607 in experiment [2], -5.51 (inactive) in experiment [3], -0.209 (inactive) in experiment [4] and -0.434 (inactive) in experiment [5].
For the compound `COC(=O)[C@@]1(CCC(=O)OC(C)(C)C)N=C(c2ccc(OCCCO)cc2)O[C@H]1c1ccccc1`, the values for the composite z-score (in experiment [1]; in the experiment with XIP peptide (Xip251-270)) were 0.485 (inactive) and 0.732, respectively. Also, the z-score is -2.43 in experiment [2], -4.58 (inactive) in experiment [3], -0.17 (inactive) in experiment [4] and 0.284 (inactive) in experiment [5].
Regarding `O=C1C2C=CC(C(O)C=Cc3ccc([N+](=O)[O-])cc3)N(Nc3ccccc3F)C2C(=O)N1c1ccccc1` (stereo not drawn), the composite z-score in experiment [1] is 0.308 (inactive); in the experiment on XIP peptide (Xip251-270) it was 0.774. In addition, the z-score is -0.448 in experiment [2], -4.79 (inactive) in experiment [3], -0.668 (inactive) in experiment [4] and -1.16 (inactive) in experiment [5].
As to `CO[C@H]1O[C@H](CO)[C@@H](OC(=O)Nc2ccc(Oc3ccccc3)cc2)[C@H](OC(=O)Nc2ccc3c(c2)OCO3)[C@@H]1OC(=O)Nc1ccc2c(c1)OCO2`, the composite z-score is 0.23 (inactive) in experiment [1] and 0.863 with XIP peptide (Xip251-270). In addition, the z-score in experiment [2] was -2.05; in experiment [3] it was -6.43 (inactive); in experiment [4], 0.126 (inactive); in experiment [5], 0.561 (inactive).
As for `CO[C@H]1O[C@H](CO)[C@@H](OC(=O)Nc2cccc(F)c2)[C@H](OC(=O)Nc2ccccc2)[C@H]1OC(=O)Nc1ccccc1`, the values for the composite z-score (in experiment [1]; with XIP peptide (Xip251-270)) were 0.879 (inactive) and 0.882, respectively. Also, the z-score in experiment [2] is -2.38; in experiment [3], -5.97 (inactive); in experiment [4], -0.357 (inactive); in experiment [5], 0.161 (inactive).
As to `C#CCN1[C@@H](Cc2ccc(O)cc2)C(=O)O[C@H](Cc2ccccc2)[C@@H]1/C=C/C1CC1`, the results for the composite z-score (in experiment [1]; in the experiment on XIP peptide (Xip251-270)) were -0.111 (inactive) and 0.0549, respectively. Moreover, the z-score is 0.32 in experiment [2], -5.26 (inactive) in experiment [3], -0.473 (inactive) in experiment [4] and -0.542 (inactive) in experiment [5].
Take `CC(C)(C)OC(=O)CC[C@]1(C(N)=O)N=C(c2ccc(OCCCO)cc2)O[C@H]1c1ccccc1`: the composite z-score in experiment [1] is 1.25 (inactive); in the experiment with XIP peptide (Xip251-270), -0.612. The z-score in experiment [2] was 0.404; in experiment [3], -2.87 (inactive); in experiment [4], 0.444 (inactive); in experiment [5], -0.0163 (inactive).
For the compound `COc1ccc([Si](C)(C)[C@@H]2[C@@H](CC(=O)N3Cc4ccccc4C[C@H]3CO)O[C@]3(C(=O)N(Cc4cccc(N5CCC5=O)c4)c4ccccc43)[C@H]2C)cc1`, the composite z-score is 0.607 (inactive) in experiment [1] and 0.736 in the experiment with XIP peptide (Xip251-270). Further, the z-score in experiment [2] is -2.55; in experiment [3], -1.51 (inactive); in experiment [4], -0.342 (inactive); in experiment [5] it was -0.0386 (inactive).
With `C=C(CCCC)/C(=C/C[C@H](OC(=O)c1ccncc1)c1ccc(OCCO)cc1)c1cc(C(=O)OC)ccc1OC`, the results for the composite z-score (in experiment [1]; in the experiment with XIP peptide (Xip251-270)) were -0.235 (inactive) and -0.132, respectively. Besides, the z-score in experiment [2] was -3.09; in experiment [3], -2.79 (inactive); in experiment [4], -1.01 (inactive); in experiment [5] it was -0.504 (inactive).

The values above are taken from PubChem BioAssay.
